39 compounds from PubChem BioAssay AID434982 (The Scripps Research Institute Molecular Screening Center, 2010) can be followed below.

Hit rate of the full screen: of about 15,000 compounds, about 60 (0.4%) were called active. Many of the other results were omitted from the sample, so actives are more common in it than they were. Unmarked numbers belong to inactive results. Cut-off read from the data, not from the text of the source: active = activation above about 2.2%; inactive = the rest.

The nature of the assay: activates NOTCH signaling in reporter cells (AID 434982). The conditions noted are these: NOTCH signaling luciferase reporter cells, luminescence; at 2.5 µM; hits give high values.
Turning to `CSc1nnc(-c2ccc(C(F)(F)F)cn2)o1`, the activation was 0.03%.

Turning to `O/N=C/c1ccc(F)c(Cl)c1`, the activation is 0.44%.

For the compound `COc1cccc(NC(=S)NNC(=S)NC2CC3CCC2C3)c1` (centres undefined), the activation is -0.54%. Consider `Clc1ccc(C=NCc2cccnc2)c(Cl)c1`, for which the activation is -0.28%.

With `Cc1noc(C)c1S(=O)(=O)NCc1cc(F)cc2c1OCOC2`, the activation is -0.53%.

For `N#Cc1ccc(Oc2ccc(Cl)cc2)c([N+](=O)[O-])c1`, the activation is -0.29%. As for `Cc1nc(-c2ccccn2)n2nnnc2c1Cl`, the activation was -0.27%.

Take `Cn1cnc([N+](=O)[O-])c1N1CCN(C(c2ccccc2)c2ccccc2)CC1`: the activation was -0.25%.

For the compound `O=C(Nc1ccccc1N1CCOCC1)NC1CCN(C(=O)OCc2ccccc2)CC1`, the activation is -0.87%.

With `COc1cc(CC/C(C)=N/O)ccc1O`, the activation was 0.52%.

For `O=C(Nc1cccnc1Oc1ncnc2cc(Cl)ccc12)c1ccc(F)cc1`, the activation is -5.46%.

Consider `O=C(c1ccc(C#Cc2ccccc2)o1)N1CCCCC1`, for which the activation was -0.2%. The same measure for `CCOC(=O)CCC(=O)OC(C(=O)c1ccccc1)c1ccccc1` (centres undefined): -0.16%; for `CNC(=S)NNC(=O)c1cc(C)on1`: -0.11%. In the case of `COc1cc(C=C(C#N)C#N)cc(OC(C)=O)c1OC(C)=O` it was -0.27%; in that of `CC(C)(C)c1cc(C(=O)/C=C2/NC(=O)CS2)no1`, 0.5%; in that of `CN(n1cnc2ccccc2c1=O)S(=O)(=O)c1cc(Cl)sc1Cl`, -0.39%.

For `Cc1cc(/C(N)=N/OC(=O)c2cccs2)c(-c2ccccc2)o1`, the activation is 2.72% (active). In the case of `COC(=O)c1ccccc1-c1c2ccc(=O)cc-2oc2cc(O)ccc12`, the activation is -0.07%. Regarding `N#CC1(C#N)C(c2ccc(Cl)c(Cl)c2)C1(C#N)C#N`, the activation was -0.6%. The same measure for `N/C(=N\OC(=O)CCn1cccc(C(F)(F)F)c1=O)c1ccc(OC(F)(F)F)cc1`: -0.58%; for `O=C(CSc1nnc(-c2ccncc2)o1)N1CCc2ccccc21`: -0.94%. As for `N#Cc1cc([N+](=O)[O-])c(N2CCCC2)cc1N1CCCC1`, the activation is -0.6%. In the case of `CSc1nsc(SC)c1C(=O)NC(=O)NNc1ccc(F)c(Cl)c1`, the activation is -0.35%.

`N#CC(C#N)=Cc1cccn1-c1ccc(C(F)(F)F)cc1`: the activation is -0.29%.

In the case of `CC1=NOC(=O)/C1=C\c1ccccc1`, the activation is -0.92%.

With `CCOC(=O)C(=CNNc1ccc(C(=O)O)cc1[N+](=O)[O-])C(=O)OCC`, the activation was -0.57%. In the case of `CNC(=S)Nc1cscc1S(=O)(=O)c1ccc(Cl)cc1` it was -0.17%. In the case of `CC(N)=NCCc1ccncc1` it was -0.78%; in that of `CCOC(=O)/C(C#N)=C/NNc1c(C)csc1C(=O)OC`, 0.05%.

With `CSc1cccc(NC(=O)C(=O)NCCc2ccccn2)c1`, the activation was -1.05%. Regarding `O=C1c2ccccc2C(=O)N1CNc1ccc(C2CCCCC2)cc1`, the activation was -0.31%. The same measure for `CC(=O)Nc1cccc([N+](=O)[O-])c1`: 6.11% (active); for `O=C(Cn1nnc(N2CCOCC2)n1)N/N=C/c1ccc(-c2cccc([N+](=O)[O-])c2)o1`: -0.66%. As for `NC(=S)N/N=C\Cc1nnnn1-c1ccc(Cl)cc1`, the activation is 0.16%. The same measure for `OC(COc1ccc(Cl)c(Cl)c1)CN1CCC(Nc2nccc(C(F)(F)F)n2)CC1` (centres undefined): -0.76%; for `COc1ccc(NC(=S)Nc2ccc(F)cc2F)c([N+](=O)[O-])c1`: -0.83%. For `CCCCc1ccc(-n2c(-c3ccc(F)cc3)coc2=O)cc1`, the activation is -0.29%. As for `O=c1[nH]cc(Br)c(=O)[nH]1`, the activation is -0.83%.
